Screening results (PubChem)
CYP2C19 inhib: blockers of cytochrome P450 2C19 activity – biochemical, luminescence, ADME assay, primary screen. actives 21% (n = 96,000). inhibition, % at 5 µM. CYP2C19 Supersomes, luciferin-H EGE luminescence, 30 min. P33261;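 active means CYP2C19 inhibition above a set limit at 5 µM in the primary screen, cut at about 50% in these data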
CYP2C9 activ: human CYP2C9 activators, primary screen, biochemical, luminescence | Cytochrome P450 2C9 (Homo sapiens), P11712 | recombinant CYP2C9, luciferin-H conversion; active compounds read high; factor 1 = untreated enzyme, 0 = blocked | activation factor at 5 µM | actives 1.4% (n = 96,000) | AID 1024, 2008;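 active means activation factor of 2 or more for CYP2C9 at a 5 µM dose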
Target sequence (P11712 whole entry, looked up): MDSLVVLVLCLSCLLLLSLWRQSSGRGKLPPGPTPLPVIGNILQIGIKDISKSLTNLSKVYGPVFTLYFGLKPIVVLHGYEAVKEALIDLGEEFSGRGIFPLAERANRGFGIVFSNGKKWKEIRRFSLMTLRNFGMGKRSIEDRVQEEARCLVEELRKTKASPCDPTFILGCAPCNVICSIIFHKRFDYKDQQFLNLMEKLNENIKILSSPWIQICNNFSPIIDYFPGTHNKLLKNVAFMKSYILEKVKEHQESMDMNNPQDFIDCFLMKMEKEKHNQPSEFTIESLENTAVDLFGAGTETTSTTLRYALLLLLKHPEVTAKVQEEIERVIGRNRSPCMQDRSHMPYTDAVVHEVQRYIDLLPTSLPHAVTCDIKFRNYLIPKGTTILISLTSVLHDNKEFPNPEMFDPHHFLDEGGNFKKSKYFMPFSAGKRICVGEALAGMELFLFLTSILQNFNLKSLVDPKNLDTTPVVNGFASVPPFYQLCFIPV
CYP2C9 inh: blockers of cytochrome P450 2C9 activity – biochemical, luminescence, ADME assay, primary screen. AID 777, 2007. actives 20% (n = 96,000). inhibition, % at 5 µM. CYP2C9 Supersomes, luciferin-H conversion. P11712;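 active means blocking of liver enzyme CYP2C9 beyond about 50% at 5 µM, limit read from the data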
Cav3 T inh: Cav3.2 calcium influx blockers – cell-based, Fluo-4 calcium fluorescence, FDSS, MLSMR library, primary screen; Voltage-dependent T-type calcium channel subunit alpha-1H (Homo sapiens), O95180; Cav3.2-expressing cells; active compounds read low; B-score at 10 µM; actives 4% (n = 100,000);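 active means single-dose well whose peak fluorescence ratio is a statistical outlier from its plate by either plate-standardised score or position-corrected B-score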
CYP2C19 act: human CYP2C19 activators, primary screen, biochemical, luminescence. Cytochrome P450 2C19 (Homo sapiens), P33261. recombinant CYP2C19, luciferin-H EGE luminescence; active compounds read high; 0 = fully inhibited enzyme, 1 = untreated enzyme. activation factor at 5 µM. 96,000 tested, under 10 active. AID 1025, 2008;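 active means activation factor of at least 2 at 5 µM in the primary screen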
Large screens that a line does not name were inactive. Sampled rows, rich in hits. Any-hit rate of the full collection: about 27%.

Cc1ccc(CNC(=O)CCCn2c(=O)[nH]c3ccccc3c2=O)cc1	none
CC(NS(=O)(=O)c1ccc(F)cc1)C(=O)NCc1ccncc1 (stereo not drawn)	CYP2C19 inhib 94, CYP2C9 inh 65
CCSC1=C(C#N)C(c2ccc(Cl)cc2)C2=C(CCCC2=O)N1 (stereo not drawn)	CYP2C19 inhib 93.5, CYP2C9 inh 93.7
Cc1ccc2nsnc2c1S(=O)(=O)N1CCN(Cc2ccc3c(c2)OCO3)CC1	CYP2C19 inhib 97.3, CYP2C9 inh 72.9
Cc1ccccc1OCc1nc2ccccc2c(=O)n1NC(=O)c1ccco1	none (no result: CYP2C19 inhib, CYP2C9 activ, CYP2C9 inh, CYP2C19 act)
O=C(NC(CSCc1ccccc1)C(=O)N/N=C/c1ccc(O)cc1O)c1ccc([N+](=O)[O-])cc1 (stereo not drawn)	Cav3 T inh -4.7
CN(C)C(=O)CCc1nc(-c2ccc(C(C)(C)C)cc2)no1	none
O=S(=O)(c1ccc(S(=O)(=O)N(Cc2cccs2)CC2CCCO2)cc1)N1CCCCC1 (stereo not drawn)	CYP2C19 inhib 73, CYP2C9 inh 83
c1ccc(COc2ccc(CNCc3cccs3)cc2)cc1	CYP2C19 inhib 54.4
Cc1ccc2nc3ccc(N4CCCCCCC4)nn3c(=O)c2c1	CYP2C19 inhib 64.0, CYP2C9 inh 70.0
CCOC(=O)C1=C(N)N(c2ccccc2Oc2ccccc2)C(=O)C1	CYP2C19 inhib 78, CYP2C9 inh 65
CCOc1ccc(-n2c(=S)sc3c(=O)[nH]c(SCC(=O)NC(C)CC)nc32)cc1 (stereo not drawn)	CYP2C9 inh 78
COc1ccc(CCNC(=O)C2CCN(S(=O)(=O)c3cc(OC)ccc3OC)CC2)cc1	none
COc1ccc(-n2c(Cc3cccn3C)nnc2SCC(N)=O)cc1	none
CC(C)N(C(=O)CSc1nnnn1C1CCCC1)C(C)C	CYP2C19 inhib 81, Cav3 T inh -3.7
COC(=O)c1cccc(CSc2nnc(-c3ccco3)n2-c2ccccc2)c1	CYP2C9 inh 68
CCOC(=O)C(O)(C1C(=O)CC(C)(C)CC1=O)C(F)(F)F (stereo not drawn)	CYP2C9 inh 93.3
CCC1S/C(=C(\C#N)C(=O)NCc2ccco2)N(c2ccc(F)cc2)C1=O (stereo not drawn)	none
CCC(C)Sc1nc2c(c(=O)[nH]c(=O)n2C)n1C (stereo not drawn)	none (no result: Cav3 T inh)
C1CCCN(CCCCN2CCCCCC2)CC1	none (no result: Cav3 T inh)
CCN1C(=O)CC(c2ccco2)Sc2ccccc21 (stereo not drawn)	CYP2C19 inhib 53
CCOC(=O)/C(C#N)=C1/SC(C)C(=O)N1c1ccc(Br)cc1 (stereo not drawn)	CYP2C19 inhib 95.4, CYP2C9 inh 71.8
O=C(c1ccco1)N1CCN(C(=O)c2ccc(COc3ccc(Cl)cc3Cl)o2)CC1	Cav3 T inh -5.8 (no result: CYP2C19 inhib, CYP2C9 activ, CYP2C9 inh, CYP2C19 act)
O=C1NC(c2ccccc2)=C(c2nc3ccccc3s2)C(c2ccc(F)cc2)N1 (stereo not drawn)	CYP2C19 inhib 55, CYP2C9 inh 50
CCOC(=O)C(NC(=O)Nc1ccccc1)(OCC)C(F)(F)F (stereo not drawn)	CYP2C19 inhib 50.3
COc1ccccc1NS(=O)(=O)c1ccc2oc(SC3CCOC3=O)nc2c1 (stereo not drawn)	CYP2C19 inhib 52.6
CCOC(=O)c1sc(NC(C)=O)c(C(=O)OCC)c1C	none
CC(C)c1ccc(-c2nnn(Cc3nc4ccccc4s3)n2)cc1	CYP2C9 inh 51 (no result: Cav3 T inh)
COc1ccc(OC)c(N2C(=O)CC(Cc3cc(C)cc(C)c3)C2=O)c1 (stereo not drawn)	none (no result: CYP2C19 inhib, CYP2C9 activ, CYP2C9 inh, CYP2C19 act)
O=C1CC(c2ccccc2)c2ccc(O)cc2O1 (stereo not drawn)	CYP2C9 inh 53.8
COc1ccc(CN2CCN(c3ccccn3)CC2)cc1OCc1ccccc1	none
C/C(=N/Oc1nc(C)cc(C)n1)c1ccc(F)cc1	none
Cc1ccccc1NC(=S)NC(=O)CCc1ccccc1	Cav3 T inh -4
O=C(NCc1ccccc1)c1ccc(Oc2ccc(C(=O)NCc3ccccc3)cc2)cc1	none
Cc1nnc(NCCc2ccccc2)n(N)c1=O	none
CC(=O)Nc1ccc(S(=O)(=O)Nc2nc3c(s2)CCCC3)cc1	CYP2C19 inhib 90.7
Cc1cc(C)c(-c2noc(C(=O)OC(C)(C)C)c2C(=O)OC(C)(C)C)c(C)c1	none
O=C(C1CCCN(S(=O)(=O)c2ccc(F)cc2)C1)N(Cc1cccs1)C1CC1 (stereo not drawn)	CYP2C19 inhib 95, CYP2C9 inh 73, Cav3 T inh -4.1
O=C(C=C1CCN(c2ncc(C(F)(F)F)cc2Cl)CC1)NNC(=O)Nc1ccc(Cl)cc1	none
COc1ccc(N(C(=O)c2ccco2)C(C(=O)NC2CCCC2)c2cccs2)cc1OC (stereo not drawn)	none (no result: CYP2C19 inhib, CYP2C9 activ, CYP2C9 inh, CYP2C19 act)
Cn1c(Oc2ccccc2)c(C=O)c2ccccc21	none
CCCCCCOC(=O)C(C#N)c1nc2ccccc2nc1N1CCN(C)CC1 (stereo not drawn)	none
COC(=O)c1sc(NC(C)=O)c(C(=O)OC)c1C	none
CCOc1ccc(N2C(=O)/C(=C/c3cccs3)N(CC(=O)OC)C2=S)cc1	none
CCOC(=O)CNC(=O)CSc1nc2cccnc2n1C1CCCCC1	none
COc1ccc2nc(SCC(=O)Nc3ccc4c(c3)OCCO4)[nH]c2c1	CYP2C9 inh 80.9 (no result: Cav3 T inh)
O=C(CN1C(=O)c2ccccc2C1=O)Nc1ccccc1F	none
CCc1ccc2[nH]c(=O)c(CN(CCN(C)C)C(=O)Nc3ccccc3OC)cc2c1	none
CC(C)CNC(=O)NC(=O)CSc1nc2ccccc2n1CC(C)C	none
CCN1C(=O)c2cccc3c(NC(=O)c4ccc(OC)c(OC)c4)ccc1c23	CYP2C19 inhib 56, CYP2C9 inh 66
CC(C)C(c1nnnn1Cc1ccccc1)N1CCN(Cc2ccc3c(c2)OCO3)CC1 (stereo not drawn)	CYP2C19 inhib 92.0, CYP2C9 inh 67.9
CC1C(=NO)C(C)C(c2ccccc2)NC1c1ccccc1 (stereo not drawn)	CYP2C19 inhib 98
CCS(=O)(=O)NCCc1csc(C)n1	none
CCOC(=O)CNC(=O)CSc1nnc(-c2cccc(C)c2)n1-c1ccc(OC)cc1	CYP2C19 inhib 68.6
COc1ccccc1NC(=O)CN1CCN(Cc2ccccc2)CC1	CYP2C19 inhib 72
COc1ccc(CN(CCC#N)C(=S)NC(=O)c2ccccc2)cc1	CYP2C9 inh 91.7
O=C(Nc1cc(Cl)cc(Cl)c1)c1cccc(OC(F)F)c1	none
Oc1c(C=NCc2ccncc2)sc2ccccc12	CYP2C19 inhib 92
Cc1cccc(C(=O)N2CCN(c3ccc([N+](=O)[O-])c(N4CCOCC4)c3)CC2)c1	CYP2C9 inh 54.5, Cav3 T inh 3.75
COC(=O)Nc1cccn(Cc2c(Cl)cccc2Cl)c1=O	CYP2C19 inhib 87, CYP2C9 activ 2.5
O=C(Nc1ccc(-c2noc(CCc3ccccc3)n2)cc1)c1ccco1	CYP2C9 inh 70.6
CCOC(=O)c1oc2cc(O)ccc2c(=O)c1-c1csc(C)n1	none
COCc1cc(C)nc(OCC(=O)N/N=C/c2cccc(OC)c2)c1C#N	none
